Nine compounds from PubChem BioAssay (NCI) can be followed below.

The structures appear in SMILES notation. This is part of a sample that, as a whole, favours compounds with a hit. Of some 83,000 tested, about 20% had one in any assay.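 Single-concentration screen, 48 h exposure, 96-well plates. Endpoint: percent growth. Below 10 = active.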 Values without a mark were called inactive. The source made the active and inactive calls.

Some test systems named below: SR leukemia; RPMI-8226 leukemia; OVCAR-8 ovarian; OVCAR-5 ovarian; OVCAR-4 ovarian; IGROV1 ovarian; HS 578T breast; NCI/ADR-RES ovarian; T-47D breast; BT-549 breast; MDA-MB-435 melanoma; SW-620 colon; MCF7 breast; HCT-116 colon; HCC-2998 colon; KM12 colon; SK-OV-3 ovarian; OVCAR-3 ovarian.
What all share (assay): NCI-60 one-dose screen, 48 h (100 = growth as untreated, 0 = no growth, -100 = all killed)
Holding throughout (settings): 10 µM unless noted

Regarding `O=S(=O)(c1ccccc1)n1ccc(-c2ccc3c(c2)CCO3)n1`, the growth in the assay on SR leukemia was 73.3%; in the assay with RPMI-8226 leukemia, 62.4%; in the assay on OVCAR-8 ovarian it was 84%; with OVCAR-5 ovarian, 103%; in the assay with OVCAR-4 ovarian, 70.1%; with IGROV1 ovarian, 75.7%. Also, the growth with HS 578T breast is 102%; with NCI/ADR-RES ovarian, 76%; in the assay with T-47D breast, 68.8%; in the assay on BT-549 breast, 96%; with MDA-MB-435 melanoma, 104%; with SW-620 colon, 93.6%. The growth was 83.2% with MCF7 breast, 89.1% with HCT-116 colon, 90.8% with HCC-2998 colon and 91.9% in the assay with KM12 colon.

Turning to `O=c1oc2cc(OS(=O)(=O)c3ccccc3)c(Cl)cc2c2c1CCCCCC2`, the growth was 63.4% in the assay with SR leukemia; 75.2% in the assay with RPMI-8226 leukemia; 89.2% with OVCAR-8 ovarian; 90.1% in the assay on OVCAR-5 ovarian; 106% with SK-OV-3 ovarian; 91.3% in the assay on OVCAR-3 ovarian. For the same compound, the growth is 88.6% in the assay on HS 578T breast; 67.4% with NCI/ADR-RES ovarian; 73.9% in the assay with T-47D breast; 79.1% in the assay with BT-549 breast; 90% in the assay with MDA-MB-435 melanoma; 98.1% in the assay on SW-620 colon. Besides, the growth in the assay with MCF7 breast was 90.6%; in the assay on HCT-116 colon, 74.8%; with HCC-2998 colon, 106%; in the assay with KM12 colon, 92.1%.

With `COc1cc(/C=C\c2cc(OC)c(OC)c(OC)c2)cc(N/C=C\C(=O)c2c[nH]c3ccccc23)c1OC`, the growth in the assay on SR leukemia is -36.8% (active); in the assay on RPMI-8226 leukemia, -32.8% (active); in the assay with OVCAR-8 ovarian it was 33.8%; in the assay on OVCAR-5 ovarian, 35.3%; with SK-OV-3 ovarian, 90.1%; in the assay on IGROV1 ovarian, 40.5%. Besides, the growth was -93.6% (active) with OVCAR-3 ovarian; 67.5% with HS 578T breast; 73.5% in the assay on NCI/ADR-RES ovarian; -5.64% (active) with T-47D breast; 41.2% with BT-549 breast; 29.1% in the assay on MDA-MB-435 melanoma. Besides, the growth was -76% (active) in the assay with SW-620 colon; 4.09% (active) in the assay on MCF7 breast; -82.9% (active) in the assay with HCT-116 colon; 83.2% with HCC-2998 colon; 49.2% in the assay with KM12 colon.

Regarding `CCN1C(=O)/C(=c2\sc3n(c2=O)C2C(NN=3)N(CC)C(=S)N2CC)c2ccccc21` (centres undefined), the growth in the assay on SR leukemia was 91.8%; in the assay with RPMI-8226 leukemia, 105%; with OVCAR-8 ovarian, 100%; in the assay with OVCAR-5 ovarian, 107%; in the assay on OVCAR-4 ovarian, 88.7%; in the assay on IGROV1 ovarian, 100%. For the same compound, the growth was 103% in the assay on OVCAR-3 ovarian; 99.8% in the assay on HS 578T breast; 103% in the assay on NCI/ADR-RES ovarian; 98.8% in the assay with BT-549 breast; 88.4% in the assay on MDA-MB-435 melanoma; 102% with SW-620 colon. For the same compound, the growth with MCF7 breast is 82.8%; with HCT-116 colon, 103%; in the assay with HCC-2998 colon, 104%; with KM12 colon, 102%.

As to `O=C(N/N=C/c1c(Cl)cccc1Cl)c1ccccc1Nc1ccnc(C(F)(F)F)c1`, the growth with SR leukemia was 103%; with RPMI-8226 leukemia, 89.7%; in the assay with OVCAR-8 ovarian, 64.8%; in the assay with OVCAR-5 ovarian, 97.8%; in the assay on OVCAR-4 ovarian, 63.9%; in the assay on OVCAR-3 ovarian, 110%. Also, the growth is 82.7% in the assay on HS 578T breast; 67.6% with NCI/ADR-RES ovarian; 51.8% with T-47D breast; 82.9% with MDA-MB-435 melanoma; 86.3% in the assay with SW-620 colon; 46% in the assay with MCF7 breast. In addition, the growth in the assay on HCT-116 colon was 64.9%; with HCC-2998 colon, 71.5%; with KM12 colon, 74.7%.

With `COc1ccc([N+](=O)[O-])c(/C=C/C(=O)c2ccccn2)c1`, the growth is 26.5% in the assay with SR leukemia; 52.6% with RPMI-8226 leukemia; 90.5% in the assay with OVCAR-5 ovarian; 72.2% with OVCAR-4 ovarian; 96% in the assay on SK-OV-3 ovarian; 60.8% with IGROV1 ovarian. For the same compound, the growth in the assay on OVCAR-3 ovarian is 86.1%; with HS 578T breast it was 91.4%; in the assay on T-47D breast, 91.8%; with BT-549 breast, 94.2%; in the assay with MDA-MB-435 melanoma, 94.5%; with SW-620 colon, 16.9%. Besides, the growth in the assay with MCF7 breast was 67%; in the assay on HCT-116 colon it was 1.9% (active); in the assay on HCC-2998 colon it was 120%; with KM12 colon, 84.5%.

Regarding `COc1ccc(C(=O)c2cc(OC)c(OC)c(OC)c2)cc1/C=C/C(=O)c1ccc(OC)c(OC)c1`, the growth in the assay on SR leukemia is 3.96% (active); with RPMI-8226 leukemia, 8.82% (active); with OVCAR-8 ovarian, 26.1%; in the assay on OVCAR-5 ovarian, 0.936% (active); in the assay with SK-OV-3 ovarian, 38.4%; in the assay with IGROV1 ovarian, 29.7%. In addition, the growth was -22.1% (active) in the assay with OVCAR-3 ovarian; 31.5% in the assay with HS 578T breast; 19% in the assay with NCI/ADR-RES ovarian; 35.2% in the assay with T-47D breast; 36.5% in the assay on BT-549 breast; 20% in the assay with MDA-MB-435 melanoma. The growth was 9.37% (active) in the assay on SW-620 colon; 17.3% in the assay with MCF7 breast; 10.4% with HCT-116 colon; 45.9% with HCC-2998 colon; 9.37% (active) with KM12 colon.

Consider `Cc1oc2nc[nH]c(=O)c2c1C(=O)/C=C/c1ccc(Cl)cc1Cl`, for which the growth in the assay on SR leukemia was 33%; in the assay on RPMI-8226 leukemia, 28.4%; in the assay with OVCAR-8 ovarian, 45.4%; in the assay with OVCAR-5 ovarian it was 134%; in the assay with OVCAR-4 ovarian it was 68.6%; with IGROV1 ovarian it was 89.2%. For the same compound, the growth was 48.6% in the assay on OVCAR-3 ovarian; 102% with HS 578T breast; 43% in the assay on NCI/ADR-RES ovarian; 57.2% in the assay on MDA-MB-435 melanoma; 31.2% with SW-620 colon; 39% with MCF7 breast. Besides, the growth in the assay on HCT-116 colon is 36.3%; in the assay with HCC-2998 colon it was 102%; in the assay with KM12 colon it was 52.1%.

Turning to `COc1ccc(C2=CC(c3ccc(Oc4ccnc5cc(Cl)ccc45)c(OC)c3)c3c(nc(OC)[nH]c3=O)N2)cc1` (centres undefined), the growth in the assay on SR leukemia was 13.4%; in the assay on RPMI-8226 leukemia it was 28.8%; in the assay with OVCAR-5 ovarian it was 115%; in the assay on OVCAR-4 ovarian it was 63.9%; with IGROV1 ovarian, 86.6%; with OVCAR-3 ovarian, 58%. Moreover, the growth in the assay on HS 578T breast was 97.1%; with NCI/ADR-RES ovarian it was 71.1%; in the assay with T-47D breast, 53.8%; in the assay on BT-549 breast, 39.5%; with MDA-MB-435 melanoma, 71.3%; in the assay on SW-620 colon, 50.2%. The growth in the assay on MCF7 breast was 35.7%; in the assay on HCT-116 colon, 35.8%; in the assay with HCC-2998 colon, 84.3%; with KM12 colon, 65.5%.
